Data published in the supplement of paper PMC8699584.
Where “and” joins values, the source holds several entries; their conditions need not be identical. Equal entries are not always repeated. Structures can show the parent of a compound that is named as a salt. ± gives the standard deviation of the averaged measurements.

Experiments:
Molm13 = assay: cell viability relative to DMSO control (bortezomib = 0%); higher = less growth inhibition; details: 10 nM; 72 h
Procedure, shortened: (§1)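 FLT3-ITD+ acute myeloid leukemia cells were dispensed onto a library of 679 approved and investigational compounds in 384-well plates, at 1000 cells per well in 50 µL and a single 10 nM dose, for 72 h. The screen was run in duplicate. Cell viability was read by CellTiter-Glo luminescence on an EnVision reader. Values were converted to percentages by per-plate linear regression between DMSO-treated cells (100%) and positive-control-treated cells (0%).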

Mv4-11 = assay: as above; details: 10 nM; 72 h
Procedure, shortened: as §1

Row | SMILES | cell viability (Molm13) | cell viability (Mv4-11)
1 | O=C(c1ccc(/C=C/c2n[nH]c3ccccc23)cc1)N1CCNCC1 | 104 ± 4.2% | 92.9 ± 17%
2 | C=CC(=O)Nc1cc(Nc2nccc(-c3cn(C)c4ccccc34)n2)c(OC)cc1N(C)CCN(C)C | 107 ± 17% | 114 ± 3.5%
3 | COc1cc(-c2cc(-c3cccc(O)c3)cnc2N)cc(OC)c1OC | 99.8 ± 14% | 106 ± 6.8%
4 | CN1CCN(c2ccc(C(=O)Nc3n[nH]c4ccc(Cc5cc(F)cc(F)c5)cc34)c(NC3CCOCC3)c2)CC1 [Entrectinib] | 87.5 ± 7% | 104 ± 24%
5 | N#CC(c1ccnc(NCCc2cccnc2)n1)c1nc2ccccc2s1 (configuration not stated) | 105 ± 26% | 109 ± 28%
6 | N#C/C(=C(/N)Sc1ccc(N)cc1)c1ccccc1C(F)(F)F | 108 ± 28% | 110 ± 8.3%
7 | CC(C)(C)c1nc(-c2cccc(NS(=O)(=O)c3c(F)cccc3F)c2F)c(-c2ccnc(N)n2)s1 | 98.4 ± 6.6% | 124 ± 2.6%
8 | O=C(O)c1ccc(Nc2ncc3c(n2)-c2ccc(Cl)cc2C(c2c(F)cccc2F)=NC3)cc1 | 107 ± 1.3% | 107 ± 3.6%
9 | O=c1cc(N2CCOCC2)oc2c1ccc1ccccc12 | 98.1% and 100% | 103% and 110%
10 | C[C@H](NC(=O)/C(C#N)=C/c1cccc(Br)n1)c1ccccc1 | 103 ± 0.31% | 99.3 ± 5.6%
11 | CNC(=O)c1cc(Oc2ccc(NC(=O)c3cccc(C(F)(F)F)c3)cc2)ccn1 | 96.3 ± 16% | 103 ± 4.9%
12 | Cn1c(=O)n(-c2ccc(C(C)(C)C#N)cc2)c2c3cc(-c4cnc5ccccc5c4)ccc3ncc21 [BEZ235 (NVP-BEZ235, Dactolisib)] | 113 ± 7.9% | 102 ± 6.4%
13 | COc1cc(Nc2nc3ccccc3nc2NS(=O)(=O)c2ccc(NC(=O)c3ccc(C)c(OC)c3)cc2)cc(OC)c1 | 107 ± 25% | 116.8 ± 0.41%
14 | COc1cc2ncnc(Nc3ccc(F)c(Cl)c3)c2cc1NC(=O)/C=C/CN1CCCCC1 | 104 ± 3.3% | 108 ± 1.3%
15 | N#CC1(c2ccc(NC(=O)c3cccnc3NCc3ccncc3)cc2)CCCC1 [Apatinib] | 113 ± 10% | 110 ± 1.5%
16 | COc1cc(OC)c(C=C2C(=O)Nc3ccccc32)c(OC)c1 | 104 ± 6.9% | 100 ± 12%
17 | O=C1NC(=O)C(=Cc2ccc(-c3ccc(F)cc3)o2)S1 (stereo in doubt) | 106 ± 12% | 108 ± 13%
18 | O=C(NC(NC(=S)Nc1ccc(F)c([N+](=O)[O-])c1)C(Cl)(Cl)Cl)C(c1ccccc1)c1ccccc1 (configuration not stated) | 109 ± 8.2% | 104.1 ± 0.92%
19 | Oc1ccc(Nc2nc(-c3ccc(Cl)cc3)cs2)cc1 [Sphingosine Kinase Inhibitor 2] | 101 ± 17% | 108 ± 7.4%
20 | NC(=O)c1ccccc1Nc1ccnc(Nc2cccc(O)c2)n1 | 106 ± 34% | 89.2 ± 14%
21 | Nc1nc(OCC2CCCCC2)c2[nH]cnc2n1 | 90.5 ± 11% | 105.62 ± 0.08%
22 | C[C@@H]1CCN(C(=O)CC#N)C[C@@H]1N(C)c1ncnc2[nH]ccc12 | 109% and 101% | 99.7% and 105%
23 | Cn1cnc(N)c2ncnc1-2 [3-Methyladenine] | 119 ± 7.3% | 111.9 ± 1.1%
24 | CNC(=O)c1ccccc1Nc1cc(Nc2ccc(N3CCOCC3)cc2OC)ncc1C(F)(F)F | 105 ± 16% | 109 ± 25%

Row | SMILES | cell viability (Molm13) | cell viability (Mv4-11)
25 | CC1(C)C=Cc2c(ccc3c2OC[C@@H](c2ccc(O)cc2O)C3)O1 [Glabridin] | 100 ± 12% | 99 ± 1.6%
26 | CNC(=O)c1cc(Oc2ccc(NC(=O)Nc3ccc(Cl)c(C(F)(F)F)c3)c(F)c2)ccn1 [Regorafenib (BAY 73-4506)] | 101 ± 7.3% | 110.3 ± 0.69%
27 | COc1ccc(-c2cnc3c(-c4cccc5ncccc45)cnn3c2)cc1 | 103 ± 12% | 103 ± 1.6%
28 | Oc1cccc(-c2nc(N3CCOCC3)c3oc4ncccc4c3n2)c1 | 94.1 ± 2.2% | 104 ± 8.7%
29 | C[C@H]1[C@H](C)CC[C@]2(C(=O)O[C@@H]3O[C@H](CO[C@@H]4O[C@H](CO)[C@@H](O[C@@H]5O[C@H](C)[C@H](O)[C@@H](O)[C@H]5O)[C@H](O)[C@H]4O)[C@@H](O)[C@H](O)[C@H]3O)CC[C@]3(C)C(=CC[C@@H]4[C@@]5(C)C[C@@H](O)[C@H](O)[C@@](C)(CO)[C@@H]5CC[C@]43C)[C@H]12 [Asiaticoside] | 108 ± 13% | 114 ± 2.9%
30 | COc1ccc(C=C(C#N)c2cccnc2)cc1OC | 100 ± 14% | 103 ± 0.99%
31 | CN1C(=O)C(Cc2c[nH]c3ccccc23)NC1=S (configuration not stated) [Necrostatin-1] | 106 ± 9.9% | 93.4 ± 10%
32 | O=C1NC(=O)/C(=C/c2ccc3c(c2)OC(F)(F)O3)S1 | 102 ± 18% | 104 ± 34%
33 | CNC(=O)CN1CCC(Oc2cc3c(Nc4cccc(Cl)c4F)ncnc3cc2OC)CC1 [AZD8931 (Sapitinib)] | 104 ± 6.3% | 116 ± 4.9%
34 | COC(=O)c1ccc2c(c1)NC(=O)/C2=C(\Nc1ccc(N(C)C(=O)CN2CCN(C)CC2)cc1)c1ccccc1 | 87.7 ± 22% | 99.8 ± 8.2%
35 | O=C(NOC[C@H](O)CO)c1ccc(F)c(F)c1Nc1ccc(I)cc1F | 89.4% and 96.2% | 95.5% and 86.8%
36 | O=C1NCCSc2c1sc1ccc(O)cc21 | 92.9 ± 24% | 103 ± 14%
37 | Oc1cccc(-c2nc(N3CCOCC3)c3sccc3n2)c1 [PI3-Kinase ? Inhibitor 2] | 108.6 ± 0.5% | 120 ± 22%
38 | CC1(C)CNc2cc(NC(=O)c3cccnc3NCc3ccncc3)ccc21 [Motesanib Diphosphate (AMG-706)] | 89.2 ± 9.9% | 106 ± 12%
39 | CS(=O)(=O)c1ccc(-c2cnc(N)c(C(=O)Nc3ccccc3)n2)cc1 | 83.9 ± 3.9% | 93.76 ± 0.24%
40 | Cc1ccc(NC(=O)c2ccc(CN3CCN(C)CC3)cc2)cc1Nc1nc(-c2cccnc2)cs1 [Masitinib (AB1010)] | 98.2 ± 12% | 116 ± 26%
41 | Cn1cnc(N)c2ncnc1-2 [3-Methyladenine (3-MA)] | 98.3 ± 1.7% | 77.5 ± 24%
42 | C[C@H]1[C@H](C)CC[C@]2(C(=O)O)CC[C@]3(C)C(=CC[C@@H]4[C@@]5(C)C[C@@H](O)[C@H](O)[C@@](C)(CO)[C@@H]5CC[C@]43C)[C@H]12 [Asiatic acid] | 107 ± 22% | 103 ± 4.2%
43 | CCCN(CCC)C(=O)C(CCC(=O)O)NC(=O)c1ccccc1 (configuration not stated) [Proglumide] | 100 ± 3% | 106 ± 24%
44 | CCN1CCN(Cc2ccc(C(=O)Nc3ccc(C)c(Oc4ccc5c(c4)CC(=O)N5)c3)cc2C(F)(F)F)CC1 | 110 ± 13% | 114 ± 6.1%
45 | Cc1nc(Nc2cnn(C3CCNCC3)c2)nc2c1N(C)C(=O)c1cc3ccccc3cc1N2C | 95.6 ± 2.2% | 104.2 ± 0.14%
46 | O=C1Cc2c([nH]c3ccc(Br)cc23)-c2ccccc2N1 [Kenpaullone] | 88 ± 2.5% | 111 ± 5.9%
47 | Cc1cnc(NC(=O)Nc2cc(Br)c(C)cc2OC[C@@H]2CNCCO2)cn1 | 101 ± 11% | 109 ± 8.1%
48 | C[C@H]1[C@H](C)CC[C@]2(C(=O)O)CC[C@]3(C)C(=CC[C@@H]4[C@@]5(C)C[C@@H](O)[C@H](O)C(C)(C)[C@@H]5CC[C@]43C)[C@H]12 [Corosolic acid] | 113 ± 26% | 106 ± 11%

Row | SMILES | cell viability (Molm13) | cell viability (Mv4-11)
49 | COc1cc2ncnc(Sc3nnc(C)s3)c2cc1OC | 127 ± 30% | 115 ± 14%
50 | CN(C)CCN(Cc1ccc(Cl)cc1)c1ccccn1 [Chloropyramine hydrochloride] | 105 ± 27% | 107 ± 12%
51 | CN(C)C/C=C/C(=O)Nc1cc2c(Nc3ccc(F)c(Cl)c3)ncnc2cc1O[C@H]1CCOC1 [Afatinib (BIBW2992) Dimaleate] | 108 ± 11% | 102 ± 7.5%
52 | Cc1cccc(CC(=O)N2CCc3c2ccc(-c2cn(C)c4ncnc(N)c24)c3F)n1 | 114 ± 3.6% | 119 ± 22%
53 | CCC[C@H](NC(=O)/C(C#N)=C/c1cccc(Br)n1)c1ccccc1 | 132 ± 32% | 115 ± 11%
54 | O=C(Nc1cccnc1)c1cc(-c2ccnc(F)c2)ccc1OCc1ccccc1 | 101 ± 20% | 105 ± 2.3%
55 | Cn1c(=O)n(-c2ccc(C(C)(C)C#N)cc2)c2c3cc(-c4cnc5ccccc5c4)ccc3ncc21 | 107 ± 2.7% | 109 ± 15%
56 | O=c1cc(-c2cccc3c2Sc2ccccc2S3)oc(N2CCOCC2)c1 | 104 ± 4.7% | 103 ± 28%
57 | CC(=O)CC(c1ccccc1)c1c(O)c2ccccc2oc1=O (configuration not stated) [Warfarin sodium] | 105 ± 6.5% | 114 ± 4.9%
58 | Brc1c(Br)c(Br)c2n[nH]nc2c1Br | 113 ± 13% | 97.11 ± 0.32%
59 | CNC(=O)c1cc(Oc2ccc(NC(=O)Nc3ccc(Cl)c(C(F)(F)F)c3)cc2)ccn1 [Sorafenib] | 53.7 ± 6.9% | 47.8 ± 9.4%
60 | O=C1NC(=O)C(c2ccccc2[N+](=O)[O-])=C1Nc1ccc(O)c(Cl)c1 | 110 ± 9.4% | 120 ± 9.7%
61 | CC(C)=CCC[C@](C)(O)[C@H]1CC[C@]2(C)[C@@H]1[C@H](O)C[C@@H]1[C@@]3(C)CC[C@H](O)C(C)(C)[C@@H]3[C@@H](O[C@@H]3O[C@H](CO)[C@@H](O)[C@H](O)[C@H]3O[C@@H]3O[C@@H](C)[C@H](O)[C@@H](O)[C@H]3O)C[C@]12C [Ginsenoside Rg2] | 94.4 ± 23% | 93.6 ± 9.2%
62 | COc1ccc(Cl)c(Nc2nc3ccccc3nc2NS(=O)(=O)c2cccc(NC(=O)C(C)(C)N)c2)c1 [Pilaralisib (XL147)] | 117 ± 4% | 110 ± 11%
63 | Cn1cc(C2=C(c3cn(CCCSC(=N)N)c4ccccc34)C(=O)NC2=O)c2ccccc21 [Bisindolylmaleimide IX (mesylate)] | 99.3 ± 4.7% | 104 ± 12%
64 | CC(=O)c1c(C)c2cnc(Nc3ccc(N4CCNCC4)cn3)nc2n(C2CCCC2)c1=O [Palbociclib] | 90.4 ± 13% | 113 ± 9.9%
65 | CCN1/C(=C/C(C)=O)Sc2ccc(OC)cc21 | 106 ± 11% | 104 ± 6.5%
66 | O=C1Cc2c([nH]c3ccc(Br)cc23)-c2ccccc2N1 [KenPaullone] | 91.6 ± 2.8% | 95.2 ± 16%
67 | Nc1ncnc2c1c(-c1cnc3[nH]ccc3c1)nn2C1CCCC1 | 118 ± 2.6% | 125 ± 14%
68 | c1cc(-c2cnn3cc(-c4ccc(OCCN5CCCCC5)cc4)cnc23)ccn1 | 95.5 ± 6% | 117 ± 10%
69 | O=C(Nc1cccc(Nc2ncc(Br)c(NCCc3cnc[nH]3)n2)c1)N1CCCC1 | 73 ± 3.7% | 81.16 ± 0.49%
70 | Nc1n[nH]c(N)c1N=Nc1ccc(O)cc1 | 117 ± 6.2% | 110 ± 14%
71 | CS(=O)(=O)CCNCc1ccc(-c2ccc3ncnc(Nc4ccc(OCc5cccc(F)c5)c(Cl)c4)c3c2)o1 [Lapatinib ditosylate monohydrate] | 137 ± 32% | 108 ± 17%
